PubChem BioAssay (NCATS)
Records with an inconclusive call do not appear. Calls of active or inactive are those of the source. Calls come from the whole dose curve; as a rule, active = well fitted curve in the direction sought with a large enough effect; inconclusive = small, poorly fitted or top-dose-only effect, or another doubt; inactive = no such curve, though single readings can be large; an effect the other way counts as inactive or inconclusive.

How the values were obtained:
[1] = Quantitative High-Throughput drug screen in 47 multiple myeloma cell lines against the NCATS MIPE library collection: JJN3_DSMZ cell viability assay (AID 1918966; note: nearly all actives have a fitted effect of over 50% in size; note: potency is the fitted concentration of half-maximal effect)
In short: (§1)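 Approved and investigational drugs from MIPE 4.0 were added by pin tool to 500 cells per well. After 48 hours at 37C, ATP-based CellTiter-Glo luminescence indicated remaining viability.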

[2] = Quantitative High-Throughput drug screen in 47 multiple myeloma cell lines against the NCATS MIPE library collection: H1112_PLB cell viability assay (AID 1918967; note: nearly all actives have a fitted effect of over 30% in size; note: potency is the fitted concentration of half-maximal effect)
In short: as §1

[3] = Quantitative High-Throughput drug screen in 47 multiple myeloma cell lines against the NCATS MIPE library collection: KMS12BM_JCRB cell viability assay (AID 1918971); note: nearly all actives have a fitted effect of over 35% in size; note: potency is the fitted concentration of half-maximal effect
In short: (§2)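 qHTS of the MIPE 4.0 collection: 500 myeloma cells/well, 48 h drug exposure at 37C in 5% CO2, then CellTiter-Glo for 5 min at room temperature before luminescence reading.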

[4] = Quantitative High-Throughput drug screen in 47 multiple myeloma cell lines against the NCATS MIPE library collection: KMS12PE_JCRB cell viability assay (AID 1918972); note: nearly all actives have a fitted effect of over 30% in size; note: potency is the fitted concentration of half-maximal effect
In short: as §2

[5] = Quantitative High-Throughput drug screen in 47 multiple myeloma cell lines against the NCATS MIPE library collection: MOLP8_DSMZ cell viability assay (AID 1918977); note: nearly all actives have a fitted effect of over 45% in size; note: potency is the fitted concentration of half-maximal effect
In short: (§3)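 Viability after 48 h drug exposure was measured as ATP-dependent luminescence. Cells, 500 per well, sat at 37 °C under 5% CO2; DMSO wells set 100%, media-only wells 0%.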

[6] = Quantitative High-Throughput drug screen in 47 multiple myeloma cell lines against the NCATS MIPE library collection: NCIH929_DSMZ cell viability assay (AID 1918978); note: nearly all actives have a fitted effect of over 35% in size
In short: as §3

[7] = Quantitative High-Throughput drug screen in 47 multiple myeloma cell lines against the NCATS MIPE library collection: OCIMY1_PLB cell viability assay (AID 1918979); note: nearly all actives have a fitted effect of over 35% in size
In short: as §3

[8] = Quantitative High-Throughput drug screen in 47 multiple myeloma cell lines against the NCATS MIPE library collection: LP1_DSMZ cell viability assay (AID 1918982); note: nearly all actives have a fitted effect of over 35% in size
In short: as §3

[9] = Quantitative High-Throughput drug screen in 47 multiple myeloma cell lines against the NCATS MIPE library collection: KMS28PE_JCRB cell viability assay (AID 1918983); note: nearly all actives have a fitted effect of over 35% in size; note: potency is the fitted concentration of half-maximal effect
In short: as §3

[10] = Quantitative High-Throughput drug screen in 47 multiple myeloma cell lines against the NCATS MIPE library collection: KMS34_JCRB cell viability assay (AID 1918985); note: nearly all actives have a fitted effect of over 40% in size; note: potency is the fitted concentration of half-maximal effect
In short: as §3

[11] = Quantitative High-Throughput drug screen in 47 multiple myeloma cell lines against the NCATS MIPE library collection: Karpas25_ECACC cell viability assay (AID 1918968; note: nearly all actives have a fitted effect of over 35% in size; note: potency is the fitted concentration of half-maximal effect)
In short: as §1

[12] = Quantitative High-Throughput drug screen in 47 multiple myeloma cell lines against the NCATS MIPE library collection: KMS27_JCRB cell viability assay (AID 1918970); conditions: KMS27 myeloma cells, CellTiter-Glo ATP viability, 48 h; viability (% of DMSO): at 45.8 µM (top of the series); note: nearly all actives have a fitted effect of over 30% in size; note: potency is the fitted concentration of half-maximal effect
In short: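 Luminescent ATP read-out (CellTiter-Glo, 5 min at room temperature) after 48 h compound exposure of 500 KMS27_JCRB cells per well; DMSO wells define full viability and media-only wells zero.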

[13] = Quantitative High-Throughput drug screen in 47 multiple myeloma cell lines against the NCATS MIPE library collection: MM1R_ATCC cell viability assay (AID 1918981); note: nearly all actives have a fitted effect of over 35% in size
In short: as §3

[14] = Quantitative High-Throughput drug screen in 47 multiple myeloma cell lines against the NCATS MIPE library collection: L363_DSMZ cell viability assay (AID 1918984); note: nearly all actives have a fitted effect of over 40% in size
In short: as §3

[15] = Quantitative High-Throughput drug screen in 47 multiple myeloma cell lines against the NCATS MIPE library collection: MM1S_ATCC cell viability assay (AID 1918980); note: nearly all actives have a fitted effect of over 45% in size; note: potency is the fitted concentration of half-maximal effect
In short: as §3

[16] = Quantitative High-Throughput drug screen in 47 multiple myeloma cell lines against the NCATS MIPE library collection: KMS20_JCRB cell viability assay (AID 1918973); note: nearly all actives have a fitted effect of over 45% in size
In short: as §1

[17] = Quantitative High-Throughput drug screen in 47 multiple myeloma cell lines against the NCATS MIPE library collection: KMS26_JCRB cell viability assay (AID 1918975); note: nearly all actives have a fitted effect of over 45% in size
In short: as §2

[18] = Quantitative High-Throughput drug screen in 47 multiple myeloma cell lines against the NCATS MIPE library collection: MMM1_PLB cell viability assay (AID 1918976)
In short: as §3

[19] = Quantitative High-Throughput drug screen in 47 multiple myeloma cell lines against the NCATS MIPE library collection: KMS21BM_JCRB cell viability assay (AID 1918974); conditions: ATP luminescence, 48 h; viability: at 45.8 µM (top of the series)
In short: as §1

Measured: Potency

O=C(C=CC=Cc1ccc2c(c1)OCO2)N1CCCCC1
inactive: [1] | [2] | [3] | [5] | [6] | [7] | [8] | [9] | [10]
active: [4] 16.6 µM

CCN(C(=O)c1c(O)c2c(Cl)cccc2n(C)c1=O)c1ccccc1
active: [12] 16.6 µM
inactive: [2] | [11] | [3] | [5] | [6] | [7] | [13] | [8] | [9] | [14]

C[C@H]1C[C@H]2[C@@H]3CCC4=CC(=O)C=C[C@]4(C)[C@@H]3C(=O)C[C@]2(C)[C@@]1(O)C(=O)CO
inactive: [1] | [2] | [11] | [12] | [3] | [4] | [5] | [15] | [13] | [8] | [9]

C[C@]12C=CC(=O)N[C@@H]1CC[C@H]1[C@H]3CC[C@@H](C(=O)Nc4cc(C(F)(F)F)ccc4C(F)(F)F)[C@@]3(C)CC[C@@H]12
inactive: [12] | [4] | [7]
active: [1] 18.7 µM | [2] 13.2 µM | [11] 11.8 µM | [3] 20.9 µM | [9] 20.9 µM

O=C(O)[C@H](CC(=O)N1C[C@@H]2CCCC[C@H]2C1)Cc1ccccc1
inactive: [1] | [2] | [16] | [17] | [6] | [8]

Cn1cc(C[C@@H](N)C(=O)O)c2ccccc21
active: [3] 2.29 µM | [18] 0.645 µM | [5] 0.115 µM | [10] 4.57 µM
inactive: [2] | [11] | [12] | [17] | [6] | [7] | [15]

CC[C@H](CC[C@@H](C)[C@H]1CC[C@H]2[C@@H]3CC=C4C[C@@H](O)CC[C@]4(C)[C@@H]3CC[C@]12C)C(C)C
inactive: [1] | [2] | [11] | [3] | [16] | [19] | [17] | [5] | [6] | [7] | [13] | [8] | [9] | [10]

CCn1c(=O)c2c(nc(C=Cc3ccc(OC)c(OC)c3)n2C)n(CC)c1=O
active: [12] 11.8 µM | [4] 20.9 µM | [15] 26.4 µM
inactive: [1] | [2] | [11] | [3] | [17] | [6] | [7] | [13] | [8] | [9] | [10]
